Assay outcomes as filed in PubChem BioAssay.
This is a sample that favours compounds with a hit; in the whole collection about 19% have one here.
IL-1B inflam inh = blocks inflammasome-driven IL-1 beta release; THP-1 LPS/ATP IL-1B secretion, AlphaLISA, 16 h; active compounds read low; activity change, % at 57.5 µM; 4.7% of 360,000 active; AID 743279; in the data active = activity change below about -50%; inconclusive = mostly about -30% to -49%
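Secreted IL-1B measured by AlphaLISA bead assay after 16 h compound exposure of THP-1 cells; compounds (final up to 57.5 uM) added 1 h before LPS (250 ng/mL) and ATP (1.25 mM) stimulation; lower signal means less secretion.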
HT1080 IDH1KD tx = toxicity to HT-1080 IDH1 knockdown cells (counter line) | 2% of 360,000 active | HT-1080 IDH1 knockdown viability, ATP luminescence, 48 h | AID 686971 | Potency, µM (doses to about 46.1 µM), for inactives: at the top dose activity, negative = toxicity, actives largely listed as cytotoxic;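 note: potency is the fitted concentration of half-maximal effect; 0% = DMSO wells and -100% = cell-free medium wells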
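Using the IDH1-knockdown HT-1080 line run in the same batch and compound series as the NT line, viability after 48 h at 37 °C was determined by CellTiter-Glo luminescence and expressed as % activity.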
DT40 TDP1 no CPT = qHTS for Inhibitors of human tyrosyl-DNA phosphodiesterase 1 (TDP1): qHTS in cells in absence of CPT. DT40 Tdp1-/- hTDP1 cells, no CPT, ATP luminescence, 48 h. Potency, µM (titrated, usually from 46.2 µM), for the others: top-dose activity change, negative = growth inhibition, usual class: inhibitors. 15% of 420,000 active; note: potency is the fitted concentration of half-maximal effect; nearly all actives have a fitted effect of over 55% in size
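Compound effects on proliferation are scored in DT40 Tdp1-/-;hTDP1 cells in the absence of CPT. ATP levels (CellTiter-Glo luminescence) are recorded after a ≥48 hr, 37 °C incubation.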
HT1080NT lethal = kills 2HG-producing HT-1080-NT fibrosarcoma cells; Potency, µM (highest dose often 46.1 µM), for the others: at the highest dose activity, negative = less viability, usual class: cytotoxic; 1.6% of 360,000 active; HT-1080-NT fibrosarcoma viability, CellTiter-Glo ATP luminescence, 48 h;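 note: NT is the 2HG producing partner of a matched IDH1 knockdown line; potency is the fitted concentration of half-maximal effect; 0% = DMSO-treated cells and -100% = media-only wells without cells; nearly all actives have a fitted effect of over 55% in size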
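Viability of the 2HG-overproducing fibrosarcoma line after 48 hours of compound exposure at 37 degrees C was determined by luminescence with CellTiter-Glo, and concentration-effect curves were then fitted and categorized.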
uPA generation = cell surface uPA generation inhibition; 0.31% of 330,000 active; AID 540303; cell surface uPA generation assay, qHTS; Potency, µM (doses to about 38.3 µM), for the others: at the highest dose activity change, negative = inhibition, hits mostly inhibitors; active = well fitted inhibition curve with a large enough effect; inconclusive = small, poorly fitted or top-dose-only effect; inactive = no such curve, though single readings can be large or run the other way; tested in mouse RAW 264.7 cells; note: potency is the fitted concentration of half-maximal effect; nearly all actives have a fitted effect of over 55% in size
DT40 TDP1 CPT = DT40-hTDP1 cell growth loss with CPT. chicken DT40 Tdp1-/-;hTDP1 cells + 20 nM CPT, ATP luminescence, 48 h. Potency, µM (doses to about 46.2 µM), without a hit: top-dose activity change, negative = growth inhibition, most hits filed as inhibitors. 12% of 420,000 active; note: potency is the fitted concentration of half-maximal effect; nearly all actives have a fitted effect of over 55% in size
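Cell growth measured by CellTiter-Glo luminescence after a minimum 48 h, 37 C compound exposure with 20 nM CPT in Tdp1-knockout DT40 cells stably expressing hTDP1, seeded 400/well; qHTS titration format.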
Numbers without * were called inactive; [ ] = another dose, or the depositor's remark. Unless noted, calls come from the whole dose curve; as a rule, active = well fitted curve in the direction sought with a large enough effect; inconclusive = small, poorly fitted or top-dose-only effect, or another doubt; inactive = no such curve, though single readings can be large; an effect the other way counts as inactive or inconclusive. Unless noted, % is set by controls: 0 for no effect and ±100 for the full control effect.

Results for O=C(NC1CCCCC1)N1Cc2ccccc2-n2nncc2C1 ?
IL-1B inflam inh: 19.1; HT1080 IDH1KD tx: -1.8%; DT40 TDP1 no CPT: -2.1%; HT1080NT lethal: 2.4%; uPA generation: -9.7%; DT40 TDP1 CPT: -9.0%

Results for O=C1NC(=O)C(=Cc2cn(CCOc3ccc4c(c3)OCO4)c3ccccc23)C(=O)N1 ?
IL-1B inflam inh: -10.1; HT1080 IDH1KD tx: -8.2%[9.24 µM]; DT40 TDP1 no CPT: 20.6µM*; HT1080NT lethal: -2.6%; uPA generation: 2.4%; DT40 TDP1 CPT: inconclusive

How did CCn1c(O)c(C=Nc2ccc(S(N)(=O)=O)cc2)c(=O)n(CC)c1=S do in these assays?
IL-1B inflam inh: -5.1; HT1080 IDH1KD tx: -1.1%; DT40 TDP1 no CPT: inconclusive; HT1080NT lethal: -15.6%; uPA generation: 6.1%; DT40 TDP1 CPT: inconclusive

What do the screens show for `O=C1CC2OCC=C3CN4CC[C@]56c7ccccc7N1[C@H]5[C@H]2C3C[C@H]46` (stereo not given in full)?
DT40 TDP1 no CPT: -8.4%

How did COc1ccccc1NC(=O)N(Cc1ccco1)C1CCN(C(C)=O)CC1 do in these assays?
DT40 TDP1 no CPT: inconclusive; DT40 TDP1 CPT: -24.9%

How did CCOC(=O)C(C(=O)OCC)C(Nc1ccc(Br)cc1)c1ccccc1 (stereo not given) do in these assays?
IL-1B inflam inh: -70.7*; HT1080 IDH1KD tx: 12.6µM*; DT40 TDP1 no CPT: inconclusive; HT1080NT lethal: inconclusive; DT40 TDP1 CPT: 29.1µM*

Results for O=P(/C=C1\OCc2ccccc21)(Oc1ccccc1)Oc1ccccc1 ?
IL-1B inflam inh: 0.0; HT1080 IDH1KD tx: -1.0%; DT40 TDP1 no CPT: inconclusive; HT1080NT lethal: -3.1%; DT40 TDP1 CPT: inconclusive

What do the screens show for `O=C(NCCc1ccccc1)[C@@H]1CC=C[C@@H]2CCN(Cc3ccc(Cl)c(Cl)c3)C(=O)[C@@H]21`?
IL-1B inflam inh: 0.0; HT1080 IDH1KD tx: -28.9%; DT40 TDP1 no CPT: 10.3µM*; HT1080NT lethal: -21.9%; uPA generation: inconclusive; DT40 TDP1 CPT: 3.98µM*

Results for OCC1CN1C1CCCCC1 (stereo not given) ?
IL-1B inflam inh: -19.5; HT1080 IDH1KD tx: 4.7%; DT40 TDP1 no CPT: inconclusive; HT1080NT lethal: 5.9%; uPA generation: -3.3%; DT40 TDP1 CPT: inconclusive

Results for CCCCCn1c(=O)c(C(=O)NC(C)c2ccccc2)c(O)c2ccccc21 (stereo not given) ?
IL-1B inflam inh: 15.0; HT1080 IDH1KD tx: 5.3%; DT40 TDP1 no CPT: 20.6µM*; HT1080NT lethal: 13.3%; uPA generation: 5.1%; DT40 TDP1 CPT: inconclusive

How did C/C=C1/CN2CC[C@]34C(=C(C=O)[C@@H]1C[C@H]23)Nc1c(O)cccc14 do in these assays?
DT40 TDP1 no CPT: -14.4%[9.04 µM]; DT40 TDP1 CPT: -8.0%[9.04 µM]

Results for Cc1nc2cc(OC(=O)N(C)Cc3cccc(-c4ccncc4)c3)ccc2s1 ?
IL-1B inflam inh: inconclusive; HT1080 IDH1KD tx: inconclusive; DT40 TDP1 no CPT: 18.4µM*; HT1080NT lethal: inconclusive; DT40 TDP1 CPT: inconclusive

How did O=[N+]([O-])c1ccc(Cl)c(S(=O)(=O)Nc2cccc(-c3ccc(N4CCCC4)nn3)c2)c1 do in these assays?
IL-1B inflam inh: inconclusive; HT1080 IDH1KD tx: -10.3%; DT40 TDP1 no CPT: -18.9%; HT1080NT lethal: -9.9%; uPA generation: inconclusive; DT40 TDP1 CPT: 4.1%

Results for CCOc1ccc(CCNC(=O)c2cnc3sc(N4CCCC4)nn3c2=O)cc1 ?
DT40 TDP1 no CPT: 2.31µM*; DT40 TDP1 CPT: 6.51µM*

Results for Cc1ncc(CN2CCCC(C(=O)c3sccc3C)C2)s1 (stereo not given) ?
IL-1B inflam inh: 48.8; HT1080 IDH1KD tx: -1.9%; DT40 TDP1 no CPT: -19.9%; HT1080NT lethal: -7.6%; uPA generation: -3.7%; DT40 TDP1 CPT: inconclusive

What do the screens show for `Cc1cccc(CN2CCc3nc(N4CCN(c5ccccn5)CC4)ncc3C2)c1`?
DT40 TDP1 no CPT: 10.3µM*; DT40 TDP1 CPT: 14.6µM*

What do the screens show for `NS(=O)(=O)c1ccc(N=Cc2c(O)n(C3CCCCC3)c(=O)n(C3CCCCC3)c2=O)cc1`?
IL-1B inflam inh: -100.5*; HT1080 IDH1KD tx: inconclusive; DT40 TDP1 no CPT: 16.4µM*; HT1080NT lethal: inconclusive; uPA generation: -2.8%; DT40 TDP1 CPT: 14.6µM*

Results for CCOc1ccc(S(=O)(=O)Nc2cccc(C(=O)N3CCN(c4ccccn4)CC3)c2)cc1 ?
IL-1B inflam inh: 20.6; HT1080 IDH1KD tx: -17.9%; DT40 TDP1 no CPT: 16.4µM*; HT1080NT lethal: -5.3%; DT40 TDP1 CPT: 13µM*

Results for O=C(c1cc2cc(Cl)ccc2[nH]1)N1CCC2(CC1)OCCO2 ?
IL-1B inflam inh: 2.3; HT1080 IDH1KD tx: -3.3%; DT40 TDP1 no CPT: inconclusive; HT1080NT lethal: 2.6%; uPA generation: 2.5%; DT40 TDP1 CPT: 18.4µM*

What do the screens show for `C[C@H](CO)N1C[C@H](C)[C@@H](CN(C)Cc2ccccc2)Oc2c(NC(=O)c3ccncc3)cccc2C1=O`?
IL-1B inflam inh: 19.8; HT1080 IDH1KD tx: 5.8%; DT40 TDP1 no CPT: 23.1µM*; HT1080NT lethal: 3.6%; uPA generation: 13.5%; DT40 TDP1 CPT: inconclusive

What do the screens show for `O=C(O)/C=C/CO`?
DT40 TDP1 no CPT: -4.2%; DT40 TDP1 CPT: -3.2%

What do the screens show for `COC(=O)C1=C(c2ccc3ccccc3c2)C[C@@H]2CC[C@H]1N2C(=O)NC1CCCCC1`?
IL-1B inflam inh: 9.5; HT1080 IDH1KD tx: 2.4%; DT40 TDP1 no CPT: 16.4µM*; HT1080NT lethal: 2.0%; uPA generation: inconclusive; DT40 TDP1 CPT: inconclusive

Results for C[C@H](CO)N1C[C@H](C)[C@@H](CN(C)Cc2ccc(-c3ccccc3)cc2)Oc2c(NC(=O)c3ccncc3)cccc2C1=O ?
IL-1B inflam inh: -21.8; HT1080 IDH1KD tx: -22.2%; DT40 TDP1 no CPT: 23.1µM*; HT1080NT lethal: inconclusive; uPA generation: inconclusive; DT40 TDP1 CPT: 16.4µM*

How did CN(Cc1cccc(-c2ccncc2)c1)C(=O)Oc1ccccc1Cl do in these assays?
IL-1B inflam inh: 18.1; HT1080 IDH1KD tx: -29.4%; DT40 TDP1 no CPT: inconclusive; HT1080NT lethal: -16.6%; DT40 TDP1 CPT: inconclusive

What do the screens show for `CCOC(=O)[C@]12Cc3cc(OC)ccc3[C@H]1N(C)C(=O)c1cc(OC)ccc12`?
HT1080 IDH1KD tx: inconclusive; DT40 TDP1 no CPT: 16.4µM*; HT1080NT lethal: inconclusive; DT40 TDP1 CPT: inconclusive
